13 sequences from PMC8384837, “Expanding the binding specificity for RNA recognition by a PUF domain” can be followed below.

Common to all, as to test: yeast three-hybrid, YBZ-1, SC-Leu-His + 0.5 mM 3-AT, 4 days
Holding throughout (conditions): tags: N-Gal4 AD-HA kept; label: inside an RPR1-promoter hybrid RNA with tandem MS2 sites; ssRNA

For one assay, the target named is PUM1 PUF domain R1-KWE (Homo sapiens, UniProt Q14671 828-1176, S863K;R864W;Q867E). An outline of the steps: (§1)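 The interaction score is the log change in how often each variant appears, from input to selection. Frequencies came from PCR-amplified, Illumina-sequenced repeat regions of Pumilio-1 PUF domain libraries grown in strain YBZ-1 (LexA–MS2 coat fusion, HIS3 reporter) alongside matching RNA elements. Input plates were SC-Leu and selection plates were SC-Leu-His + 0.5 mM 3-AT, each for four days, and the log2 calculation used a pseudocount of 1 where a variant was absent.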

Another assay addresses PUM1 PUF domain R1-YRR (Homo sapiens, UniProt Q14671 828-1176, S863Y;Q867R). An outline of the steps: as §1
The target of the next assay is PUM1 PUF domain R4-DYN (Homo sapiens, UniProt Q14671 828-1176, N971D;H972Y;Q975N). The gist of the method:
as §1

In another assay the target is PUM1 PUF domain R3-CFG (Homo sapiens, UniProt Q14671 828-1176, R936F;Q939G). An outline of the steps:
as §1

In another assay the target is PUM1 PUF domain R3-VNE (Homo sapiens, UniProt Q14671 828-1176, C935V;R936N;Q939E). An outline of the steps: as §1
A further assay deals with T1, PUM1 PUF domain R6-SHE (Homo sapiens, UniProt Q14671 828-1176, N1043S;Y1044H;Q1047E).
T1 sequence: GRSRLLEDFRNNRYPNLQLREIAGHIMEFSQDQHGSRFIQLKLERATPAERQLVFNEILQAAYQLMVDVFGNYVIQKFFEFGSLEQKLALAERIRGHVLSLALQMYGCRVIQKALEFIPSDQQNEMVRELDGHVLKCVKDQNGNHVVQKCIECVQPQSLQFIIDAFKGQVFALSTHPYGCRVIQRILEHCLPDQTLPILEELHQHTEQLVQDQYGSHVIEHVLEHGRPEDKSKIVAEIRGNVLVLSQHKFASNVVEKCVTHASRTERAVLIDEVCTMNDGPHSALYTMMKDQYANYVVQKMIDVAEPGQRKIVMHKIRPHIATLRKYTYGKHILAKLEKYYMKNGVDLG
An outline of the steps: as §1

The target in another assay is PUM1 PUF domain R5-MSR (Homo sapiens, UniProt Q14671 828-1176, C1007M;R1008S;Q1011R). The gist of the method:
as §1

In another assay the target is PUM1 PUF domain R5-RMK (Homo sapiens, UniProt Q14671 828-1176, C1007R;R1008M;Q1011K). An outline of the steps: as §1
For the next assay, the target named is T2, PUM1 PUF domain R6-LWV (Homo sapiens, UniProt Q14671 828-1176, N1043L;Y1044W;Q1047V).
T2 sequence: T1 sequence with S216L, H217W, E220V
An outline of the steps:
as §1

The target of a further assay is T3, PUM1 PUF domain R6-QWM (Homo sapiens, UniProt Q14671 828-1176, N1043Q;Y1044W;Q1047M).
T3 sequence: T1 sequence with S216Q, H217W, E220M
An outline of the steps: as §1

The next assay addresses PUM1 PUF domain R1-RMT (Homo sapiens, UniProt Q14671 828-1176, S863R;R864M;Q867T). The gist of the method:
as §1

The next assay deals with PUM1 PUF domain R3-RQG (Homo sapiens, UniProt Q14671 828-1176, C935R;R936Q;Q939G). An outline of the steps:
as §1

In another assay the target is PUM1 PUF domain R3-QPE (Homo sapiens, UniProt Q14671 828-1176, C935Q;R936P;Q939E). An outline of the steps:
as §1

Another assay concerns the target PUM1 PUF domain R3-LYS (Homo sapiens, UniProt Q14671 828-1176, C935L;R936Y;Q939S). The gist of the method:
as §1

Another assay deals with T4, PUM1 PUF domain R6-KWR (Homo sapiens, UniProt Q14671 828-1176, N1043K;Y1044W;Q1047R).
T4 sequence: T1 sequence with S216K, H217W, E220R
An outline of the steps: as §1

Another assay deals with PUM1 PUF domain R7-QRD (Homo sapiens, UniProt Q14671 828-1176, S1079Q;N1080R;E1083D). An outline of the steps:
as §1

The next assay addresses PUM1 PUF domain R3-GWI (Homo sapiens, UniProt Q14671 828-1176, C935G;R936W;Q939I). An outline of the steps:
as §1

Another assay concerns the target PUM1 PUF domain R8-RKR (Homo sapiens, UniProt Q14671 828-1176, N1122R;Y1123K;Q1126R). The gist of the method: as §1
In a further assay the target is PUM1 PUF domain R2-KLQ (Homo sapiens, UniProt Q14671 828-1176, N899K;Y900L). An outline of the steps:
as §1

The next assay concerns the target PUM1 PUF domain R5-KHL (Homo sapiens, UniProt Q14671 828-1176, C1007K;R1008H;Q1011L). An outline of the steps:
as §1

Numbering of substitutions follows the chain as printed.

Sequence of PUM1 PUF domain R1-YRR (Q14671 828-1176 S863Y/Q867R): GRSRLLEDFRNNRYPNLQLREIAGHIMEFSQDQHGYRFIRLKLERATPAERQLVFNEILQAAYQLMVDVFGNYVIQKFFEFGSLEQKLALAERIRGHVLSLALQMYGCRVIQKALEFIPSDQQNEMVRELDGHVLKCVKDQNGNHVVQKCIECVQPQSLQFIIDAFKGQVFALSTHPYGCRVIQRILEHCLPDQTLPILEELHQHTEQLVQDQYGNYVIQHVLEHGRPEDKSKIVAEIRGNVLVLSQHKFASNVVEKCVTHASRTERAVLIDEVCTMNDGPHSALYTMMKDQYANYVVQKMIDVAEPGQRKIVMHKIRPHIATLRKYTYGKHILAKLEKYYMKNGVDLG

In the case of “GGCUAGAACUAGUGGAUCCCCCGGCGCCCGGCGGCUCGAGCCCGGGUAAGUGUAAAUCGUCUGCAUGCCGCCGGGCGCCAUGCCUGCAGGUCGACUCUAGAAAACAUG”, the values for the binding signal in the assay with PUM1 PUF domain R1-KWE and with PUM1 PUF domain R1-YRR were 4.74 log2 enrichment (interaction score) and 7.93 log2 enrichment (interaction score), respectively.

For “GGCUAGAACUAGUGGAUCCCCCGGCGCCCGGCGGCUCGAGCCCGGGUAAGUGUAUAUAGUCUGCAUGCCGCCGGGCGCCAUGCCUGCAGGUCGACUCUAGAAAACAUG”, the binding signal with PUM1 PUF domain R4-DYN was 5.22 log2 enrichment (interaction score).

As to “GGCUAGAACUAGUGGAUCCCCCGGCGCCCGGCGGCUCGAGCCCGGGUAAGUGUAAGUAGUCUGCAUGCCGCCGGGCGCCAUGCCUGCAGGUCGACUCUAGAAAACAUG”, the binding signal with PUM1 PUF domain R3-CFG was 1.61 log2 enrichment (interaction score); with PUM1 PUF domain R3-VNE, 0.75 log2 enrichment (interaction score).

“GGCUAGAACUAGUGGAUCCCCCGGCGCCCGGCGGCUCGAGCCCGGGUAAGUGGAAAUAGUCUGCAUGCCGCCGGGCGCCAUGCCUGCAGGUCGACUCUAGAAAACAUG”: the binding signal in the assay with PUM1 PUF domain R6-SHE is 4.66 log2 enrichment (interaction score).

As for “GGCUAGAACUAGUGGAUCCCCCGGCGCCCGGCGGCUCGAGCCCGGGUAAGUGUCAAUAGUCUGCAUGCCGCCGGGCGCCAUGCCUGCAGGUCGACUCUAGAAAACAUG”, the binding signal with PUM1 PUF domain R5-MSR is 3.83 log2 enrichment (interaction score); with PUM1 PUF domain R5-RMK, 2.87 log2 enrichment (interaction score).

In the case of “GGCUAGAACUAGUGGAUCCCCCGGCGCCCGGCGGCUCGAGCCCGGGUAAGUGAAAAUAGUCUGCAUGCCGCCGGGCGCCAUGCCUGCAGGUCGACUCUAGAAAACAUG”, the binding signal was 2.8 log2 enrichment (interaction score) in the assay with PUM1 PUF domain R6-LWV and 4.68 log2 enrichment (interaction score) in the assay with PUM1 PUF domain R6-QWM.

In the case of “GGCUAGAACUAGUGGAUCCCCCGGCGCCCGGCGGCUCGAGCCCGGGUAAGUGUAAAUGGUCUGCAUGCCGCCGGGCGCCAUGCCUGCAGGUCGACUCUAGAAAACAUG”, the binding signal with PUM1 PUF domain R1-YRR is 4.42 log2 enrichment (interaction score); with PUM1 PUF domain R1-RMT, 1.2 log2 enrichment (interaction score).

Take “GGCUAGAACUAGUGGAUCCCCCGGCGCCCGGCGGCUCGAGCCCGGGUAAGUGUAAAUUGUCUGCAUGCCGCCGGGCGCCAUGCCUGCAGGUCGACUCUAGAAAACAUG”: the binding signal in the assay with PUM1 PUF domain R1-YRR is 8.31 log2 enrichment (interaction score); in the assay with PUM1 PUF domain R1-RMT, 3.66 log2 enrichment (interaction score).

Turning to “GGCUAGAACUAGUGGAUCCCCCGGCGCCCGGCGGCUCGAGCCCGGGUAAGUGUAAUUAGUCUGCAUGCCGCCGGGCGCCAUGCCUGCAGGUCGACUCUAGAAAACAUG”, the binding signal is 4.14 log2 enrichment (interaction score) with PUM1 PUF domain R3-RQG, 2.87 log2 enrichment (interaction score) with PUM1 PUF domain R3-QPE, 2.06 log2 enrichment (interaction score) in the assay with PUM1 PUF domain R3-CFG and 5.78 log2 enrichment (interaction score) with PUM1 PUF domain R3-LYS.

In the case of “GGCUAGAACUAGUGGAUCCCCCGGCGCCCGGCGGCUCGAGCCCGGGUAAGUGUAAAUAGUCUGCAUGCCGCCGGGCGCCAUGCCUGCAGGUCGACUCUAGAAAACAUG”, the binding signal was 6.69 log2 enrichment (interaction score) in the assay with PUM1 PUF domain R6-KWR; 2.72 log2 enrichment (interaction score) with PUM1 PUF domain R7-QRD; 3.67 log2 enrichment (interaction score) in the assay with PUM1 PUF domain R6-LWV; 2.68 log2 enrichment (interaction score) with PUM1 PUF domain R3-GWI; 1 log2 enrichment (interaction score) with PUM1 PUF domain R5-MSR; 3.86 log2 enrichment (interaction score) with PUM1 PUF domain R3-CFG. The binding signal was 3.16 log2 enrichment (interaction score) with PUM1 PUF domain R3-VNE, 3.9 log2 enrichment (interaction score) with PUM1 PUF domain R8-RKR and 4.77 log2 enrichment (interaction score) in the assay with PUM1 PUF domain R3-LYS.

Consider “GGCUAGAACUAGUGGAUCCCCCGGCGCCCGGCGGCUCGAGCCCGGGUAAGCGUAAAUAGUCUGCAUGCCGCCGGGCGCCAUGCCUGCAGGUCGACUCUAGAAAACAUG”, for which, in the assay with PUM1 PUF domain R8-RKR, the binding signal was 5.43 log2 enrichment (interaction score).

In the case of “GGCUAGAACUAGUGGAUCCCCCGGCGCCCGGCGGCUCGAGCCCGGGUAAGUGUAAAGAGUCUGCAUGCCGCCGGGCGCCAUGCCUGCAGGUCGACUCUAGAAAACAUG”, the binding signal with PUM1 PUF domain R2-KLQ is 3.21 log2 enrichment (interaction score).

For the sequence “GGCUAGAACUAGUGGAUCCCCCGGCGCCCGGCGGCUCGAGCCCGGGUAAGUGUUAAUAGUCUGCAUGCCGCCGGGCGCCAUGCCUGCAGGUCGACUCUAGAAAACAUG”, the binding signal in the assay with PUM1 PUF domain R5-KHL was 5.83 log2 enrichment (interaction score).
